HCMV antiviral – blocks human cytomegalovirus replication; activity change, negative = inhibition, % at 57.5 µM; AID 1259415; actives 4.5% (n = 410,000); HFF cells, HCMV-luciferase reporter, 72 h; hits give low values; in the data active means activity change below about -60%; inconclusive means no clear call, values can overlap the other calls; inactive means above about -39%; further: on the % scale 0 is the no-effect control and ±100 the full control effect
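HFF cells seeded 16 h at 37C, treated with compounds, infected with luciferase-reporter HCMV at MOI 1 PFU/cell; luciferase read at 72 h post infection, normalized to buffer-only and Salinomycin controls.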
MARV entry inh – inhibitors of Marburg virus binding or cell entry; AID 540276; Marburg virus pseudotyped entry inhibition, cell reporter; Potency, µM (highest dose often 37.8 µM), for inactives: at the highest dose activity change, negative = inhibition, actives largely listed as inhibitors; actives 1.8% (n = 300,000); calls by dose curve; tested in HEK293 cells; further: potency means the concentration at half of the fitted maximal effect; on the % scale 0 is the no-effect control and ±100 the full control effect
HCV inh – inhibitors of hepatitis C virus infection | Huh7.5.1 HCVcc-Cre infection, luciferase reporter, 44 h | Potency, µM (highest dose often 41.8 µM), inactives show top-dose activity change, negative = inhibition, actives largely listed as inhibitors | actives 3.4% (n = 340,000) | AID 651820; active means well fitted inhibition curve with a large enough effect; inconclusive means small, poorly fitted or top-dose-only effect, or another doubt; inactive means no such curve, though single readings can be large or run the other way; further: potency means the concentration at half of the fitted maximal effect; on the % scale 0 is the no-effect control and ±100 the full control effect
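Infectious HCVcc-Cre (~0.5 moi) was added to cells just after compound, with cells seeded 4 h earlier at 1,000 per well. Luciferase activity after 44 h culture reported infection; substrate was incubated 15 min at room temperature before reading.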
SARS PLP yeast – SARS-CoV PLP inhibition in yeast | S. cerevisiae expressing SARS-CoV PLpro, growth rescue | Potency, µM (titrated, usually from 32.9 µM), for the others: at the highest dose activity, positive = growth rescue, usual class: activators | actives 0.19% (n = 330,000) | AID 485353; calls by dose curve; further: potency means the concentration at half of the fitted maximal effect; 0% is about no effect; nearly all actives have a fitted effect of over 55% in size
FMDV antiviral – foot and mouth disease virus antiviral activity. FMDV antiviral cell-based qHTS. Potency, µM (titrated, usually from 57.9 µM), for inactives: at the top dose activity change, negative = inhibition, hits mostly inhibitors. actives 1.2% (n = 410,000). AID 1159524; calls by dose curve; tested in HEK293T cells; further: read-out not given here; potency means the concentration at half of the fitted maximal effect; on the % scale 0 is the no-effect control and ±100 the full control effect; nearly all actives have a fitted effect of over 45% in size
Lassa entry inh – blocks Lassa virus binding to or entry into cells | Lassa virus pseudotype entry inhibition, cell reporter | Potency, µM (highest dose often 37.9 µM), for the others: at the highest dose activity change, negative = inhibition, actives largely listed as inhibitors | actives 1.2% (n = 300,000); calls by dose curve; tested in HEK293 cells; further: potency means the concentration at half of the fitted maximal effect; on the % scale 0 is the no-effect control and ±100 the full control effect; nearly all actives have a fitted effect of over 50% in size
Starred values were filed as active, the others as inactive; ? = inconclusive; . = not tested or not shown; + = active, no number; ! = not active in a repeat; [ ] = another dose, or the depositor's remark. Most compounds without a hit are left out; they make up all but 8% or so of the library.

SMILES	HCMV antiviral	MARV entry inh	HCV inh	SARS PLP yeast	FMDV antiviral	Lassa entry inh
COC(=O)c1ccc(COc2cccn3c(N(C)C(=O)CCC4CCCC4)c(C)nc23)cc1	-33	.	.	.	35µM*	.
O=C1[C@H]2[C@@H]3[C@@H](O)[C@H](O)CC(=NOCc4ccccc4)[C@H]3CC[C@H]2C(=O)N1Cc1ccc2c(c1)OCO2	.	-38%[14.2 µM]	.	.	.	-19%[14.3 µM]
C(=NN1CCCCCC1)c1ccc2ccccc2n1	-92*	2.5µM*	-1%	.	100µM*	?
CN(c1cccnc1)c1ncnc2[nH]ncc12	0	10%[46.1 µM]	15%	0%	-3%	18%
Cc1ccccc1NC(=O)CCc1c(C)nn(-c2ccc(N3CCOCC3)nn2)c1C	+	4%[46.1 µM]	19%	21%	-5%	8%[46.1 µM]
O=C(CSc1nc(-c2cccs2)nc2cc(=O)[nH]n12)Nc1ccccc1Cl	-11	.	.	.	?	0%[46.1 µM]
Cc1nn(CC(=O)NCc2ccccc2Cl)c(=O)c2cccn12	16	-14%[46.1 µM]	.	.	9%	3%[46.1 µM]
CCOC(=O)COc1ccc(/C=C(\C#N)c2nc3ccc(C)cc3[nH]2)cc1OC	-105*	0%[46.1 µM]	.	.	-14%	-3%[46.1 µM]
Cc1cccc(CNC(=O)C2CCN(S(=O)(=O)c3cccc4nonc34)CC2)c1	3	.	.	.	-18%	10%[46.1 µM]
CC(=O)CSc1ccc(-c2nc3ccccc3[nH]2)cn1	-23	6.3µM*	?	-14%	-76%	?
CCCSc1ncc(Cl)c(C(=O)Nc2ccc(S(=O)(=O)N(C)c3ccccc3)cc2)n1	-35	2%[46.1 µM]	.	.	1%	-25%[46.1 µM]
Cc1cncn1CCc1nc2c3ccccc3nc(SCC(=O)Nc3ccccc3F)n2n1	-67*	.	.	.	-9%	9%[46.1 µM]
CC1CCC(C(=O)c2c(O)c3ccccc3oc2=O)CC1 (stereo not given)	-100*	3%	?	-6%	-8%	2%
O=C(NC1CC1)c1cc(-c2ccc(Br)cc2)nc2ccccc12	0	.	4%	-3%	-22%	.
CC(C)(C)NC(=O)CCN(/N=C/c1ccc([N+](=O)[O-])o1)C1=NS(=O)(=O)c2ccccc21	-95*	?	?	-11%	?	-2%
O=C(Nc1nc2ccccc2s1)c1ccc(OCC2CCCO2)cc1 (stereo not given)	-88*	?	7.9µM*	-12%	-73%	10µM*
NC(=O)CC(NC(=O)Cc1cccc2ccccc12)c1ccc(NC2CCCCCC2)c([N+](=O)[O-])c1 (stereo not given)	-36	.	?	0%	-5%	.
COc1cc(C(=O)N/N=C/c2ccsc2C)cc(OC)c1OC	-79*	?	?	-5%	-13%	?
COc1cc(-c2n[nH]c3ccnc(-c4cccc(OC(F)(F)F)c4)c23)cc(OC)c1OC	-18	.	.	.	.	.
CCc1cc(=O)oc2c(CN3CCN(C)CC3)c(O)ccc12	20	-17%	15%	-2%	-4%	3%
CCNc1ncc2nc(C)c(=O)n(CCc3ccccc3)c2n1	.	.	.	.	-11%	.
COc1ccc(Cl)cc1NC(=O)CSc1nc(-c2ccccc2)c2ccccc2n1	-15	0%[46.1 µM]	.	.	-26%	18%[46.1 µM]
CCCCNC(=O)c1ccc(CS(=O)(=O)c2ccc(C)cc2)o1	-20	?	8%	0%	-10%	16µM*
CCOc1ccc(C(c2c(O)nc(SC)[nH]c2=O)c2c(O)nc(SC)[nH]c2=O)cc1	86	.	9%	.	-18%	.
Cc1ccc(NC(=O)Cn2c(=O)n(Cc3ccccc3)c(=O)c3c2c2cc(C)ccc2n3C)cc1	-36	.	.	.	-12%	19%[46.1 µM]
SMILES	HCMV antiviral	MARV entry inh	HCV inh	SARS PLP yeast	FMDV antiviral	Lassa entry inh
CCOc1ccc2nc(NC(=S)N(C)C)sc2c1	15	-29%	?	-10%	-3%	-27%
Cc1cccc(C(=O)N(Cc2nc3ccccc3c(=O)[nH]2)C2CCCC2)c1	23	?	-18%	0%	-25%	?
N=c1ccn2c(n1)O[C@H]1[C@H](O)[C@@H](CO)O[C@H]12	-96*	?	-10%	1%	-15%	?
O=C(Nc1ccc(N2CCN(C(=O)c3ccco3)CC2)c(Cl)c1)c1cccnc1	-31	9%[46.1 µM]	?	0%	-23%	-1%[46.1 µM]
CC(Sc1nnc2c(n1)[nH]c1ccccc12)C(=O)N(C)C1CCCCC1 (stereo not given)	-85*	?	6.3µM*	-9%	?	?
CCCCCn1nc2ccccc2c1OC	-15	.	.	.	.	.
Cc1cc(=O)n2c(C(=O)Nc3ccc(F)c(Cl)c3)c(C(=O)Nc3cccc(C)c3C)sc2n1	6	-2%[46.1 µM]	.	.	-16%	?
CCOC(=O)Nc1ccc2c(c1)N(C(=O)N1CCN(C)CC1)c1ccccc1S2	-4	?	-16%	4%	0%	5%
CCN(CC)CCn1c(NCc2ccc(OC)cc2)nc2ccccc21	-100*	?	?	.	-20%	-22%
Cc1cccn2c(=O)c3cc(C(N)=S)c(=N)n(CCCN4CCOCC4)c3nc12	-64*	.	?	0%	?	.
O=C1c2ccccc2OC2(C=Cc3ccccc3O2)N1Cc1ccccc1 (stereo not given)	-5	?	?	-8%	-16%	-12%
CC(=O)C1=C(O)[C@@H]2[C@@H]3c4c[nH]c5cccc(c45)C[C@@H]3C(C)(C)N2C1=O	.	.	.	.	-8%	.
O=C(Cn1c(=O)n2nc(-c3cccc(F)c3)nc2c2ccccc21)N1CCN(c2ccccc2F)CC1	15	.	.	.	-25%	0%[46.1 µM]
CCCCNCC1C(Oc2ccc(Cl)cc2)C(=O)N1c1ccccc1C (stereo not given)	-79*	?	?	-4%	-23%	-20%
COc1cc(Nc2cc3[nH]c(-c4ccccc4)cc3cn2)cc(C(F)(F)F)c1	-11	.	.	.	.	.
NCCc1c(-c2ccccc2)n(-c2ccccc2)c2ccccc12	-4	13µM*	11µM*	-4%	-23%	-28%[46.1 µM]
Cc1ccc(Cl)cc1N1CCN(C(=O)COc2cc(=O)n(C)c3ccccc23)CC1	-26	6%[46.1 µM]	.	.	?	-7%[46.1 µM]
Cc1ccc(OCCNC(=O)c2cccc(S(=O)(=O)NCc3ccccc3)c2)cc1	-24	6.3µM*	?	0%	17%	?
Oc1ccc(O)cc1	.	7.9µM*!	.	.	11%	?
Cc1ccc(C)c(N2CCN(C(=O)c3cccc(-n4c(C)nc5cccnc54)c3)CC2)c1	0	.	.	.	25µM*	?
Cc1ccc(S(=O)(=O)N(C)c2ccc(C(=O)N3CCN(Cc4ccc5c(c4)OCO5)CC3)cc2)cc1	-95*	?	4.5µM*	7%	16µM*	?

High-throughput results (PubChem)
